# Assay results as given in the supplement of paper PMC3334620.
# Over roughly 33,000 sequences, “E-score (-0.5 to 0.5)” has its median near -0.015; the highest 2% begin near 0.3. For the sample, the highest values were picked, then their nearest neighbours and some sequences at random.
# Molecular target: T1, Abf1 (UniProt P14164)
# T1 sequence: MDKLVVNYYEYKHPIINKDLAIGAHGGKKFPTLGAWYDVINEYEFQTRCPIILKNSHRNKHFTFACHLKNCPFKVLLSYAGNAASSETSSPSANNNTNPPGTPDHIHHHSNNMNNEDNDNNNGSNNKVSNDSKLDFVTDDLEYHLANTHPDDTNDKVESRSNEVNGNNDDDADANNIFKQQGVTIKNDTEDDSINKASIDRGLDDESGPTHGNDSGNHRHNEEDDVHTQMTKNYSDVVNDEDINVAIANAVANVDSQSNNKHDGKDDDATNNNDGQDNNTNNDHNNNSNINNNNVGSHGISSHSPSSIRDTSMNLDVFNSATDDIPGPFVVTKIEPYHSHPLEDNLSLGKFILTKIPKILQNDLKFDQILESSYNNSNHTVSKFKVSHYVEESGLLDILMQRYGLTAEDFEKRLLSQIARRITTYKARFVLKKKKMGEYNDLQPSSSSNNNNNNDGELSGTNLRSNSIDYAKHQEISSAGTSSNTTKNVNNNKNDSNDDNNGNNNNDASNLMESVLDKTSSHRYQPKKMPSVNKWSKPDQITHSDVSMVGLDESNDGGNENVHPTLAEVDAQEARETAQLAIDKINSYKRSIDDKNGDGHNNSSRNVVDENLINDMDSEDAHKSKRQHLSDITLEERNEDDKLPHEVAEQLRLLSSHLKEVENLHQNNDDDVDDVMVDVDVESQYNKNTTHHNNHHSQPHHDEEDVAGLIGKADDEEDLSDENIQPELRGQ
# Experiment: PBM E-score (8-mer binding enrichment) (E-score (-0.5 to 0.5)); higher = stronger / more preferred TF binding
# Conditions: protein concentration: 200 nM; construct: GST-full length
# Description: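 Universal 'all 10-mer' protein binding microarrays (Agilent AMADID 015681) probed with GST-tagged S. cerevisiae TFs (full-length or DBD) made by in vitro transcription/translation (PURExpress), about 100-200 nM. Bound TF was detected with fluorescent anti-GST. Each ungapped 8-mer (which stands for itself and its reverse complement) is scored by the PBM enrichment score (E-score), a modified Wilcoxon-Mann-Whitney statistic from -0.5 to +0.5, computed with the Universal PBM Analysis Suite. Scale: above 0.35 generally sequence-specific binding.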
row,Sequence,PBM E-score
1,AGAGGGTC,-0.274
2,CACGAACA,0.186
3,CTCTGTGA,-0.118
4,AATGATGG,0.0838
5,CATGCTAA,0.0181
6,ATGATATG,0.367
7,AAAAGATA,0.182
8,AGCGATAT,0.352
9,ACACGACA,0.368
10,ATGATCAG,0.269
11,ACGTTGGA,0.142
12,ACGTATGC,0.014
13,AAATTCGC,0.0441
14,GAACGCGA,-0.146
15,AATCACTC,0.224
16,AACGAACG,0.144
17,GCCATAGA,-0.126
18,CGGTCAGC,-0.137
19,GGATCACA,0.00896
20,CCAGGATA,0.126
21,CATCATGG,0.101
22,TGTATCAA,-0.0209
23,GCGCACGA,0.0514
24,AACTGCTG,-0.0316
25,ACGACCAA,0.182

row,Sequence,PBM E-score
1,GGAGTGAC,0.333
2,AGACGGCG,0.306
3,TCGTAGAA,0.393
4,GAGTATAC,0.0804
5,GTATGATA,0.327
6,GAACGAAC,0.121
7,ACCACGCT,-0.0224
8,TGGGGCAA,-0.281
9,ACGGGTGG,0.0777
10,AGCGTCAC,-0.00719
11,ATAAATAT,0.316
12,CGTACAGA,0.308
13,GCCTTACC,-0.255
14,GACTGCGA,-0.206
15,ATAAGGCA,0.14
16,AGGCTTAT,-0.0827
17,AACGATAT,0.385
18,CATGATAG,0.0986
19,ATTATACC,0.217
20,GGTCGCAA,-0.0813
21,GATAGAAC,0.0502
22,GATATACC,0.34
23,GGGTCATA,-0.0763
24,AACCGTGG,-5e-05
25,GACTGAAA,-0.037

row,Sequence,PBM E-score
1,GTGACGCA,0.103
2,CGATTCAC,0.192
3,AACGAACA,0.215
4,ACCGTTTC,0.0554
5,CAGGTAAG,-0.0344
6,GTTGACTA,-0.164
7,ATCATAAG,0.105
8,AAGACCGG,-0.0657
9,ATGTTAAT,-0.0223
10,TACGACCA,0.242
11,GTTAGTGA,0.17
12,CTAGCTGC,-0.114
13,AATTGACT,-0.00646
14,CAGACGAC,0.191
15,ACGTAAAA,0.317
16,CAATCGTG,0.122
17,CGGAAGAG,-0.212
18,ACCTCACC,-0.0217
19,CGTCATAC,0.316
20,AGCCGTTC,-0.0626
21,CACGACCG,-0.0182
22,GTGACATA,0.43
23,CATCACAC,0.141
24,GATGATTA,0.263
25,AGTATATC,0.0567

row,Sequence,PBM E-score
1,AAGTGAAA,-0.0619
2,TTCATAAA,0.0402
3,ACTAAAAG,0.0434
4,ACGCACGA,0.389
5,ATGGAAAA,0.177
6,TACACGAA,0.337
7,AGTTCGTG,0.326
8,AATCATCT,0.184
9,ACGAACAA,0.331
10,CCGTCATA,0.37
11,ACATTAGA,0.0369
12,ACTTATCC,0.11
13,GCTGGGTA,-0.0116
14,CATGATAC,0.236
15,CTACCTTC,0.0107
16,ATCGACTA,0.029
17,CAAAATCA,0.173
18,TTACGGAA,0.124
19,CGGACATA,0.0662
20,AAATGACG,0.187
21,AGGGGACA,-0.0441
22,AATCACGA,0.309
23,GCGTCGGA,-0.111
24,TACGACAA,0.298
25,ATGAGTCA,0.0874

row,Sequence,PBM E-score
1,AGGTACCT,-0.101
2,CGAGCAAA,0.179
3,GGCGGAGA,-0.00874
4,CCGGAAGA,0.0618
5,AAAATGAC,0.297
6,AAATATCC,0.0659
7,AAGGAACC,-0.053
8,TATCACCA,0.364
9,CTCATTAA,0.148
10,CTGACACA,-0.208
11,ATGTCAGG,-0.133
12,CAGAAGGG,-0.136
13,GCGTCATA,0.138
14,AACGGACC,-0.168
15,GTCGACGA,0.26
16,ATCGTTTG,0.298
17,CCGAACGA,0.251
18,CTGATAAC,0.167
19,CCCGACGA,0.196
20,AACCGTCT,-0.0069
21,GTAGATCA,0.319
22,TAAGACTA,-0.0858
23,GTTGACAA,0.16
24,ACGGCGCC,0.184
25,TACGAAGA,0.334

row,Sequence,PBM E-score
1,GTCATTTA,0.313
2,AGGCGTTC,-0.191
3,AACGATCT,0.303
4,TCATAGAA,0.121
5,AGATGACC,0.132
6,CCGCAGTC,-0.165
7,ACGGCAAT,0.277
8,CCGGGTTC,-0.167
9,ATTTATTG,0.0665
10,CGTACTCA,0.304
11,GTCTGCAC,-0.061
12,GGTCACGA,0.27
13,CCTCTATC,-0.0168
14,AGTACGGC,0.224
15,GACTCATA,-0.0291
16,ATAAATTA,0.362
17,CGAGACTC,0.0667
18,ATGGTACA,-0.0607
19,GTTGAGAA,0.098
20,CGTGGTAC,0.161
21,ACGACTAA,0.0761
22,CATCCGGG,-0.161
23,CAACAAAC,-0.112
24,CGACGTCA,0.123
25,ATCACTAG,0.357

row,Sequence,PBM E-score
1,AGGTTACT,0.024
2,GGATGTCA,0.171
3,CATGACGA,0.374
4,AATGTCAG,-0.169
5,CGGGCGCA,-0.146
6,CAATATTG,0.0635
7,CCTCCCAG,-0.196
8,ATGATCAA,0.273
9,TCTCCAAA,-0.0776
10,CCCCAGGA,-0.301
11,ACGTACAA,0.218
12,ACACGATC,0.25
13,CAGTCCAA,-0.177
14,TCGTCGCA,0.322
15,GTGACAGA,0.359
16,ATCATACC,0.205
17,CGCGTACG,0.271
18,CAACTGGA,-0.182
19,TCGTCGAA,0.355
20,CGACAAAA,0.241
21,AGACGTCA,0.107
22,CTACGAAC,0.275
23,ACCGTATG,0.27
24,TTCACGAA,0.267
25,CAACCTAC,-0.122
